Source: PubChem BioAssay (NCI)
About 83,000 compounds went through this panel and 20% of them were active in at least one assay; those are over-represented in the sample as a whole.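 Percent growth is the endpoint: 0 to 100 indicates growth inhibition (40 means 60% inhibition), 0 means no net growth, and negative values indicate cell death.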 Unmarked numbers belong to inactive results. Active and inactive are the calls of the source. The calls were made as follows: active = growth percent below 10; inactive = the rest.

System: HS 578T breast
Assay: NCI-60 one-dose screen, 48 h (100 = growth as untreated, 0 = no growth, -100 = all killed)
Details: 10 µM unless noted

| Compound | growth |
| --- | --- |
| COc1ccc2[nH]cc(-c3csc4nc(-c5ccccc5)cn34)c2c1 | -3.7% (active) |
| COc1cc(Cn2cc3c(c2)-c2onc(CN4CCCC4)c2CC3)cc(OC)c1OC | 97.7% |
| COC(=O)/C=C/c1c(C2(C)NC(=O)c3ccccc3N2)c(=O)oc2ccc(Cl)cc12 (stereo not drawn) | 90.9% |
| Cc1ccc2c(c1)Oc1nc(N)c(C#N)c(N)c1C2Sc1ccc(F)cc1 (stereo not drawn) | -38.1% (active) |
| COc1ccc(Cn2cc3c(c2-c2cc(OC)c(OC)c(OC)c2)CCc2c(CN4CCCC4)noc2-3)cc1 | 10.3% |
| COc1ccc(Cn2cc3c(c2-c2cc(OC)c(OC)c(OC)c2)CCc2c(CN4CCOCC4)noc2-3)cc1 | 15.3% |
| CCNC(=O)N1CCc2cc(OC)c(OCCc3ccc(OC)cc3)cc2C1c1ccc([N+](=O)[O-])cc1C (stereo not drawn) | 0.838% (active) |
| COc1ccc([C@@H]2[C@@H](O)C(=O)N2c2cc(OC)c(OC)c(OC)c2)cc1F | -2.79% (active) |
| Cc1ccc(-c2nnc(SCc3ccc(O)c4ncccc34)n2-c2ccccc2)cc1 | -3.23% (active) |
| COc1cc2oc(-c3cccc(C(=O)N[C@@H](CC(C)C)C(=O)OC(C)(C)C)c3)cc(=O)c2c(OC)c1OC | 56.9% |
| Cc1ccc(S(=O)(=O)N(CC[C@@H]2C[C@H]2c2cc3ccccc3o2)S(=O)(=O)c2ccc(C)cc2)cc1 | 98.6% |
| Brc1ccccc1/C=N/Nc1nc(N/N=C/c2ccccc2Br)nc(N2CCOCC2)n1 | 114% |
| CC1=NC2=NC(=O)/C(=C3/N=C(C)C=C(c4ccccc4)N3N)NN2C(c2ccccc2)=C1 | 116% |
| CN(C)CCN(C)c1ccc2ncc(C#Cc3cncc(C(=O)Nc4ccc(CN5CCN(C)CC5)c(C(F)(F)F)c4)c3)n2n1 | 59.9% |
| NC(N)=Nc1ccc(Oc2cccc(Nc3ccc(Br)c(C(F)(F)F)c3)c2)cn1 | -15.3% (active) |
| COc1cc(Cn2cc3c(c2)-c2onc(CN4CCOCC4)c2CC3)cc(OC)c1OC | 110% |
| Cc1cc(-c2ccc(Cl)cc2)n(Cc2nnc(SCC(=O)Nc3ccc(S(N)(=O)=O)cc3)n2-c2ccc([N+](=O)[O-])cc2)n1 | 96.7% |
| COc1ccc(C(=O)CSc2nc3c(c(Nc4ccc(S(N)(=O)=O)cc4)n2)CCCC3)cc1 | 110% |
| CCn1c(SCC(=O)Nc2cccc(C(=O)/C=C/c3cc(OC)c(OC)c(OC)c3)c2)nc2ccccc2c1=O | 59.3% |

| Compound | growth |
| --- | --- |
| Nc1ncc(-c2ccc(NS(=O)(=O)c3ccc(Cl)c(Cl)c3)cc2)[nH]1 | 79.5% |
| Cc1nn(-c2ccccc2)c2ncnc(N/N=C/c3ccccc3O)c12 | 35.6% |
| COc1cc(-c2nnc(SCc3ccc(O)c4ncccc34)n2-c2ccccc2)cc(OC)c1OC | 20.3% |
| Oc1ccc(CSc2nnc(-c3ccc(Cl)cc3)n2-c2ccccc2)c2cccnc12 | 25.8% |
| CCc1ccc(SC2c3ccc(N(CC)CC)cc3Oc3nc(N)c(C#N)c(N)c32)cc1 (stereo not drawn) | 9.11% (active) |
| CS(=O)(=O)Nc1cc(-c2ccc3ncc(C#N)c(NCc4ccccc4O)c3c2)cnc1Cl | -17.9% (active) |
| NS(=O)(=O)c1ccc(Nc2cc(-c3ccccc3)nc(SCC(=O)c3ccccc3)n2)cc1 | 107% |
| c1ccc(C(c2nc3ncncc3[nH]2)N2CSc3nc4ccccc4n3C2)cc1 (stereo not drawn) | 108% |
| COCCNc1ccc2ncc(C#Cc3cncc(C(=O)Nc4ccc(CN5CCN(C)CC5)c(C(F)(F)F)c4)c3)n2n1 | -33.9% (active) |
| O=c1c2ccccc2nc(COc2ccccc2)n1NS(=O)(=O)c1ccc(Cl)cc1 | 75% |
| NC(N)=Nc1ccc(Oc2cccc(Nc3ccc(Cl)c(C(F)(F)F)c3)c2)cn1 | -2.57% (active) |
| O=C1CC(=O)N2CSCN(C(c3ccccc3)c3nc4ncncc4[nH]3)C2=N1 (stereo not drawn) | 107% |
| COc1cc(/C=N/NC(=O)c2cn(C3CC3)c3c(OC)c(N4CC5CCCNC5C4)c(F)cc3c2=O)ccc1O (stereo not drawn) | 107% |
| C[C@H](CCC(=O)NCc1ccc(C(=O)Nc2ccccc2N)cc1)[C@H]1CC[C@H]2[C@@H]3[C@@H](O)C[C@@H]4C[C@H](O)CC[C@]4(C)[C@H]3CC[C@]12C | 69.6% |
| N#Cc1cn(Cc2ccc(Cl)cc2Cl)c(C(=O)c2ccc(Br)cc2)c1N | 90% |
| CCNC(=O)N1CCc2cc(OC)c(OCCc3ccc(OC)nc3)cc2C1c1ccc(OC)cc1C (stereo not drawn) | 29.8% |
| C=CCn1c(-c2nc3ccc(C(=C(C#N)C#N)c4ccccc4)cc3[nH]2)cc2cc(Br)ccc21 | 64.4% |
| Cc1ccc(S(=O)(=O)NCCNc2nc(Nc3ccc(N4CCN(C)CC4)cc3)nc3ccsc23)cc1 | 89% |
| COc1cc2nc(Cl)nc(Nc3cccc(C4=Nc5c(N)nc(N)nc5NC(c5ccc(Cl)cc5)C4)c3)c2cc1OC (stereo not drawn) | 88.6% |
